# A selection: hits, their analogues and other compounds. The true share with any hit is near 5.3%.
# ALR inh – inhibitors of human ALR sulfhydryl oxidase, primary screen, biochemical, H2O2 detection, HRP-luminol luminescence, single point; purified ALR, DTT oxidation; 290,000 compounds, 3.8% hits; inhibition, % (no concentration beside the values); FAD-linked sulfhydryl oxidase ALR (Homo sapiens), P55789; AID 485317, 2010;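 active means mean replicate inhibition above about 79%, with every replicate also reaching it, limit read from the data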
# Target sequence (P55789 whole entry, looked up): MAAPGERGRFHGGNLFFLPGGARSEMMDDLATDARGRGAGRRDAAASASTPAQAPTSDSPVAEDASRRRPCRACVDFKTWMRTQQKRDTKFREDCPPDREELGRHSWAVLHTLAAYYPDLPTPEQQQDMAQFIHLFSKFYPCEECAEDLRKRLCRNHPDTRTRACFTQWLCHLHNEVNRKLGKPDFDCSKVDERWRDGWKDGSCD
# HIF act – HIF pathway transcriptional activators, primary screen, cell-based, U2OS HRE-luciferase, luminescence. AID 1910, 2009. 300,000 compounds, 0.32% hits. U2OS HRE-luciferase reporter; normalized: DMSO 0%, desferrioxamine 100%. activation, % at 7.5 µM (by protocol);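 active means mean activation of at least 10% of the iron chelator positive control signal, with at least half of replicates also reaching 10%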
# Mot1-301 SUMO – yeast Mot1-301 growth rescue at high temperature, primary screen, SUMOylation pathway inhibitor project, S. cerevisiae, ATP luminescence, 38.5C. 320,000 compounds, 1% hits. S. cerevisiae Mot1-301 growth rescue; percent above DMSO median, 100 means doubled. growth rescue, % at 18.8 µM;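 active means every valid replicate shows activation above 250% relative to neutral control wells; inactive means the rest, any valid replicate at or below 250%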;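 further: OY570 slx delta 5 strain wells were the positive control but not used for scaling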
# PfM18AAP inh – PfM18AAP inhibitors, malaria aminopeptidase, primary screen, biochemical, QFRET, recombinant enzyme; inhibition, % at 7.35 µM; M18 aspartyl aminopeptidase (Plasmodium falciparum 3D7); 290,000 compounds, 1.2% hits; H-Glu-NHMec fluorogenic cleavage;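 active means inhibition above the campaign mean inhibition over all tested compounds plus 3 SD, cut at about 28% in these data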;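 further: 0% = plate median of test compound wells and 100% = 2 mM ZnCl2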
# Mot1 SUMO dose – growth restoration of Mot1-301 yeast on galactose, dose response, SUMO pathway inhibitor project, whole organism, S. cerevisiae, ATP luminescence, cherry-picked samples. shares compounds with Mot1-301 SUMO. S. cerevisiae Mot1-301 galactose growth, 24 h; -100 = growth of slx-deleted rescue strain. growth activity, percent, % at 42 µM. 2,300 tested, under 10 active;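 active means Signal drops as the depositor expects, and the fitted half-maximal dose is no more than ten times the top valid tested dose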;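 further: more negative values mean stronger growth rescue toward the control strain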
# The depositor's hits bear a star; . = no result given; + = active, no number.
SMILES,ALR inh,HIF act,Mot1-301 SUMO,PfM18AAP inh,Mot1 SUMO dose
Cc1c2c(nc3nc4ccccc4n13)CC(C)(C)CC2=O,-10,0,7,4,.
CCN(CC)CCCn1c(=S)[nH]c2ccc(Cl)cc2c1=O,-10,-1,631*,10,0
COc1ccc(/C=C/C(=O)NC(=S)Nc2ccccn2)cc1,-17,3,900*,-8,0
O=C(Nc1ccc(Br)cc1)C1CCN(c2cnccn2)CC1,0,0,11,-4,.
CNc1nc(Nc2ccccc2)nc(OCC(F)(F)F)n1,-2,0,-10,9,.
OCc1nc2c(ccc3ccccc32)[nH]1,-17,-1,-1,-11,.
O=C(O)c1ccc(NC(=O)c2ccc3c(c2)C(=O)N(c2ccccc2)C3=O)cc1,2,-1,2,-10,.
CN(C)CCNC(=O)c1onc(CSc2ccc(F)c(F)c2)c1C(=O)NCCN(C)C,-2,0,578*,.,0
COc1ccc(-c2csc(Nc3cc(C)ccn3)n2)cc1C,-1,-3,515*,-2,0
O=C(/C=C/c1ccco1)Nc1ccccc1C(=O)Nc1cccc(C(=O)O)c1,.,0,1,7,.
CC1CCN(CCCCOc2cccc(Br)c2)CC1,-1,-1,373*,-2,0
CCCCC(O)(CCCC)C(=O)NN(C(=O)OC)c1ccc(C)cc1,2,0,446*,-13,0
CCCCOc1ccc(C(=O)Nc2ccc(N3CCN(C)CC3)cc2)cc1,4,2,+,3,0
CC(=O)NC(NC(=S)Nc1ccc(C)cc1C)C(Cl)(Cl)Cl (stereo not given),-4,0,-9,-1,.
COc1ccccc1NC(=O)c1ccc(-n2ccnc2)c([N+](=O)[O-])c1,.,-13,513*,-2,0
CC1(C)O[C@@H](CC(=O)O)[C@]23CO[C@H](C(=O)[C@]4(C)C2CC[C@@]2(C)[C@H](c5ccoc5)OC(=O)C5O[C@]524)[C@@H]13 (stereo not given in full),3,.,-28,.,.
O=C(COc1ccccc1Cl)c1ccc[nH]1,-21,3,788*,0,1
CCCCn1c(SCC(=O)Nc2cc(C)on2)nnc1-c1ccco1,0,0,527*,0,0
Cc1ccccc1OCc1nc(-c2ccccc2)no1,-2,2,390*,2,-1
CC(=O)Nc1ccc(S(=O)(=O)Nc2ccc3c(c2)C(=O)OC3)cc1,7,0,704*,-1,1
Cc1ccc(CNc2cc(C(=O)O)ccc2C)s1,.,0,301,0,.
Cc1cccc(Nc2nc(N)nc(CN3CCN(c4ccccc4F)CC3)n2)c1,-4,-1,10,-7,.
Cc1cc(C)cc(C(=O)N(NC(=O)Nc2ccc(Cl)cc2)C(C)(C)C)c1,-4,0,-13,3,.
CC(NC(=O)C12CC3CC(CC(C3)C1)C2)C(=O)N/N=C/C1=C(N2CCOCC2)C(=C\c2ccccc2)/CC1 (stereo not given),-1,-1,-19,-3,.
CCOc1cc(N2CCOCC2)c(OCC)cc1NS(=O)(=O)c1cc(NC(C)=O)ccc1OC,12,1,-16,10,.
SMILES,ALR inh,HIF act,Mot1-301 SUMO,PfM18AAP inh,Mot1 SUMO dose
NC(=O)c1ccc(NC(=O)C2CCCC2)cc1,-2,1,2,-6,.
O=C(Nc1ccccc1C(F)(F)F)c1cnccn1,-8,0,139,2,.
Cc1ccccc1C(=O)N1CCC(n2nccc2NC(=O)CCOc2ccccc2)CC1,-4,0,-28,0,.
CC(=O)N1CCN(c2nnnn2-c2ccccc2)CC1,-10,0,4,6,.
C=CCN1C(=O)/C(=C\c2ccc(C)cc2)N=C1SCC(=O)NCCC,98*,0,+,-8,0
COc1cc(C(=O)Nc2ccc3c(c2)OCCO3)ccc1-n1cnnn1,-37,0,+,3,0
O=C(CCN1C(=O)C2C3C=CC(C3)C2C1=O)N1CCN(c2ccc([N+](=O)[O-])cc2)CC1 (stereo not given),-11,0,6,0,.
C[n+]1c(/C=C/c2ccc3c(c2)OCO3)ccc2ccccc21,-1,1,5,0,.
O=C(c1ccc(CS(=O)(=O)c2ccc(Br)cc2)o1)N1CCCCCC1,-30,.,231,-1,.
COc1cc(C(=O)Nc2sc3c(c2C(=O)O)CCC(C)C3)cc(OC)c1OC (stereo not given),.,-21,438*,4,0
CC1=C(C(N)=O)C(c2ccccn2)n2nc(SCc3ccccc3Cl)nc2N1 (stereo not given),.,0,384*,-13,0
COc1ccc(Cn2nnc3c(C)n[nH]c(=O)c32)cc1,-6,-1,6,-5,.
CC(C)OP(=O)(OC(C)C)C(Nc1ccccc1)c1ccc2c(c1)OCO2 (stereo not given),10,0,6,-6,.
Cc1c(NC(C)c2cc(Cl)ccc2O)c(=O)n(-c2ccccc2)n1C (stereo not given),91*,0,455*,2,1
Cc1cc(C(F)F)n2ncc(C(=O)NCCc3ccc(Cl)cc3)c2n1,-8,-1,540*,-4,0
CCOc1ccc(NC(=O)C(C)N2C(=O)c3ccccc3S2(=O)=O)cc1 (stereo not given),-3,-1,-10,.,.
Cc1ccc(C(C(=O)NC2CCCC2)N(C(=O)CCC(=O)Nc2cc(C)on2)c2ccccc2)cc1 (stereo not given),.,0,-1,-3,.
CO/N=C/c1ccc(Oc2ccc(C)cc2)nc1,1,3,495*,-1,0
COc1ccc([C@H]2CC(=O)C=C(c3cccc(C#N)c3)C2)cc1,-5,.,3,.,.
O=C1NC2(CCCCC2)NN1c1ccccc1,.,0,479*,23,1
CCN1CCN(C(=O)c2ccc3nc(-c4ccccc4)c(-c4ccccc4)nc3c2)CC1,.,-1,474*,6,0
COc1ccc(/C=C/c2cc(C(F)(F)F)on2)cc1,1,3,433,-15,.
CCc1ccc(N2C(=O)CC(N3CCC(C(=O)OC)CC3)C2=O)cc1 (stereo not given),1,-1,491*,-9,-1
CCCn1nc(C(=O)NNC(=O)c2cc(S(=O)(=O)NC)ccc2Br)c2ccccc2c1=O,-25,-16,549*,.,-1
CCOc1ccc(N(C(C)C(=O)NC(C)CC)S(C)(=O)=O)cc1 (stereo not given),2,0,397*,-3,0

# Source: PubChem
